According to PubChem BioAssay (EPA / NIEHS):
Active and inactive are the calls of the source. Rule for the calls: active = hit-call score of the fitted dose curve at least 0.9, where 1 is the maximum; inactive = score below 0.9.

What follows are compounds tested on Broad substrate specificity ATP-binding cassette transporter ABCG2 (Homo sapiens) (UniProt Q9UNQ0) (assay: LTEA_HepaRG_ABCG2: Life Technologies and Expression Analysis (LTEA) Assay for ABC Transporter (ABCG2) using HepaRG (AID 2283465)). Settings: mRNA level, 48 h; actives raise or lower the signal.
Sequence of Broad substrate specificity ATP-binding cassette transporter ABCG2 (Homo sapiens) (Q9UNQ0 whole entry, looked up): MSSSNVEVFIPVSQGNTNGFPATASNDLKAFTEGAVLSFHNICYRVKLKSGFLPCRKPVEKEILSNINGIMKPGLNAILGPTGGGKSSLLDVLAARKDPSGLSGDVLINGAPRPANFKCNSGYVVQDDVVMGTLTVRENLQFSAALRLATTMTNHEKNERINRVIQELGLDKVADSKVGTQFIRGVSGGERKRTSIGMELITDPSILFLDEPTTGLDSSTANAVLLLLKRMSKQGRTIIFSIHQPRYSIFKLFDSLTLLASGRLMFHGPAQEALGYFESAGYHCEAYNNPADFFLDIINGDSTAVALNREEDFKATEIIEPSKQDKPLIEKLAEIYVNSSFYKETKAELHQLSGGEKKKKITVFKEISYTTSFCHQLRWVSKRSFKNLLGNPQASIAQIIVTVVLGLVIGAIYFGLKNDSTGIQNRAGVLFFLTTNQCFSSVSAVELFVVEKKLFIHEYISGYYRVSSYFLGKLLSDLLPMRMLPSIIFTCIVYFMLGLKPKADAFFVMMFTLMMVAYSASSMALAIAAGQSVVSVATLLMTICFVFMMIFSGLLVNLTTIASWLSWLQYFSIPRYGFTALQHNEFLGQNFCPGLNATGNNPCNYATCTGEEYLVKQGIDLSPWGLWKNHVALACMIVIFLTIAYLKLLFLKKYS
Outline: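 Gene expression of ABCG2 in HepaRG liver cells is quantified by qRT-PCR following 48 h exposure across an eight-point series topping at 100 uM. Values come from bidirectional fitting relative to DMSO vehicle.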

`CCCCC(O)(Cn1cncn1)c1ccc(Cl)cc1Cl` (stereo unspecified) was tested. Which outcome did it give?
Its outcome is “inactive”.

For `CC(C)N1C(=O)c2ccccc2NS1(=O)=O`, which outcome is on record?
The outcome was “inactive”.

For `O=C(Nc1ccccc1-c1ccc(Cl)cc1)c1cccnc1Cl`, which outcome is on record?
The outcome was “inactive”.

Which outcome does the source give for `N#CN=C1SCCN1Cc1ccc(Cl)nc1` here?
Its outcome is “inactive”.

Which outcome does the source give for `CCNC(=O)NC(=O)C(C#N)=NOC` here?
The outcome was “inactive”.

`Cc1c(COC(=O)[C@@H]2[C@H](/C=C(\Cl)C(F)(F)F)C2(C)C)cccc1-c1ccccc1` was tested. Which AC50 did it give?
Its AC50 is 50 µM (active).

For `C=C(C)CN(CC)c1c([N+](=O)[O-])cc(C(F)(F)F)cc1[N+](=O)[O-]`, which outcome is on record?
The outcome was “inactive”.

`CC(C)C1(C)N=C(c2ncccc2C(=O)O)NC1=O` (stereo unspecified) was tested. Which outcome did it give?
The outcome was “inactive”.

With `CCCC(=NOCC)C1=C(O)CC(CC(C)SCC)CC1=O` (stereo unspecified) as the compound, how does the outcome read?
The outcome was “inactive”.

Which outcome does the source give for `O=C1C2CC=CCC2C(=O)N1SC(Cl)(Cl)Cl` (stereo unspecified) here?
The outcome was “inactive”.

How did the outcome turn out when `COCc1cnc(C2=NC(C)(C(C)C)C(=O)N2)c(C(=O)O)c1` (stereo unspecified) was run?
The outcome was “inactive”.

With `Cc1nc(N(C)C)nc(OC(=O)N(C)C)c1C` as the compound, how does the outcome read?
The outcome was “inactive”.

`CC(C)N1C(=O)N(c2ccccc2)CSC1=NC(C)(C)C` was tested. Which AC50 did it give?
The AC50 was 50 µM (active).

With `Clc1cccc(C(Cl)(Cl)Cl)n1` as the compound, how does the outcome read?
Its outcome is “inactive”.

With `CC1(C)CON(Cc2ccccc2Cl)C1=O` as the compound, how does the outcome read?
Its outcome is “inactive”.

`CN/C(=N\[N+](=O)[O-])NCc1cnc(Cl)s1` was tested. Which AC50 did it give?
Its AC50 is 28.6 µM (active).

Which outcome does the source give for `Cc1ccc(N=CN(C)C=Nc2ccc(C)cc2C)c(C)c1` here?
Its outcome is “inactive”.

Which outcome does the source give for `CCN(CC)c1nc(C)cc(OP(=S)(OC)OC)n1` here?
The outcome was “inactive”.

Which outcome does the source give for `COCC(C)N(C(=O)CCl)c1c(C)csc1C` (stereo unspecified) here?
Its outcome is “inactive”.

`CCOc1nc(C(Cl)(Cl)Cl)ns1` was tested. Which AC50 did it give?
Its AC50 is 1.29 µM (active).

With `CCC(C)n1c(=O)[nH]c(C)c(Br)c1=O` (stereo unspecified) as the compound, how does the outcome read?
The outcome was “inactive”.

For `Nc1cnn(-c2ccccc2)c(=O)c1Cl`, which outcome is on record?
Its outcome is “inactive”.

Which outcome does the source give for `N#Cc1c(Cl)cccc1Cl` here?
Its outcome is “inactive”.

For `CCN(CC)C(=O)C(C)Oc1cccc2ccccc12` (stereo unspecified), which AC50 is on record?
Its AC50 is 50 µM (active).

Which outcome does the source give for `CC1(C)C(C(=O)OC(C#N)c2cccc(Oc3ccccc3)c2)C1(C)C` (stereo unspecified) here?
Its outcome is “inactive”.

How did the outcome turn out when `CC(C)Nc1nc(Cl)nc(NC(C)C)n1` was run?
Its outcome is “inactive”.

Which AC50 does the source give for `N#Cc1c[nH]cc1-c1cccc2c1OC(F)(F)O2` here?
Its AC50 is 50 µM (active).

With `Cn1c(-c2ccccc2)cc(-c2ccccc2)[n+]1C` as the compound, how does the outcome read?
Its outcome is “inactive”.

With `CCCN(CC)CC1COC2(CCC(C(C)(C)C)CC2)O1` (stereo unspecified) as the compound, how does the outcome read?
Its outcome is “inactive”.

`CCNP(=S)(OC)O/C(C)=C/C(=O)OC(C)C` (stereo unspecified) was tested. Which AC50 did it give?
The AC50 was 13.6 µM (active).

For `CS(=O)(=O)c1ccc(C(=O)C2C(=O)CCCC2=O)c([N+](=O)[O-])c1`, which outcome is on record?
Its outcome is “inactive”.

With `COP(=S)(OC)Oc1ccc([N+](=O)[O-])c(C)c1` as the compound, how does the outcome read?
Its outcome is “inactive”.

Which outcome does the source give for `COC(=O)NC(=S)Nc1ccccc1NC(=S)NC(=O)OC` here?
The outcome was “inactive”.

Which outcome does the source give for `COc1cc(Cl)c(OC)cc1Cl` here?
Its outcome is “inactive”.

Which outcome does the source give for `CC(C)(C)C(=O)C(Oc1ccc(Cl)cc1)n1cncn1` (stereo unspecified) here?
Its outcome is “inactive”.

With `CCCCOCN(C(=O)CCl)c1c(CC)cccc1CC` as the compound, how does the outcome read?
Its outcome is “inactive”.
